{
  "source": "PubChem BioAssay AID371",
  "about": "(SRMLSC, 2006)",
  "note": "Where “and” joins values, the source holds several entries; their conditions need not be identical. Equal values may be shown once. The campaign covered roughly 3,300 compounds. About 280 (8.5%) were called active.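 The calls were made as follows: active = mean growth inhibition over the two runs of 50% or more; inactive = mean growth inhibition under 50%.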 Many of the other results were omitted from the sample, so actives are more common in it than they were.",
  "data": [
    {"experiment": "A549 NSCLC cell proliferation inhibitors – ATP luminescence, human non-small cell lung line, primary screen (AID 371);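 also: compound exposure lasted 72 h before the ATP read; 0% = untreated cell signal and 100% = no luminescence left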", "conditions": "at 10 µM, hits give high values", "values": [
      {"smiles": "CCOC(=O)C1=C(CSc2nc3c(cc2C#N)CCC3)OC(N)=C(C#N)C1c1ccccc1", "note": "(configuration not stated)", "growth inhibition": "21% (inactive)"},
      {"smiles": "Nc1ncnc2nc(SCc3ccccc3)[nH]c12", "growth inhibition": "13.6% (inactive)"},
      {"smiles": "O=CNC(=O)c1ccccc1C(=O)O", "growth inhibition": "-1.48% (inactive)"},
      {"smiles": "CC1(C)CC(=O)C(CCCN2C(=O)c3ccccc3C2=O)C(=O)C1", "growth inhibition": "0.69% (inactive)"},
      {"smiles": "Cn1c(=O)n(CCC(=O)O)c2ccccc21", "growth inhibition": "1.48% (inactive)"},
      {"smiles": "COC(=O)c1[nH]c2cc(OC)ccc2c1NC(=O)CCN1CCCC(C)(C)C1", "growth inhibition": "-5.32% (inactive)"},
      {"smiles": "CC(O)(C#CCN1CCOCC1)c1ccccc1", "note": "(configuration not stated)", "growth inhibition": "2.79% (inactive)"},
      {"smiles": "COc1ccc(NC(=O)CSC2=C(C#N)C(c3ccco3)C3=C(CCCC3=O)N2)c(OC)c1", "note": "(configuration not stated)", "growth inhibition": "10.5% (inactive)"},
      {"smiles": "COCCOC(=O)C1=C(C)NC(SCC(=O)NC(C)(C)C)=C(C#N)C1c1ccco1", "note": "(configuration not stated)", "growth inhibition": "32.6% (inactive)"},
      {"smiles": "CCOC(=O)N1CCN(C(=O)c2cn(CC)c3cc(N4CCN(C)CC4)c(F)cc3c2=O)CC1", "growth inhibition": "0.65% (inactive)"},
      {"smiles": "CCCCOc1cc(C(=O)NCCN(CC)CC)c2ccccc2n1", "growth inhibition": "81.4% (active) and 70.4% (active)"},
      {"smiles": "CC(=O)c1cc2c(=O)c3ccccc3oc2nc1C", "growth inhibition": "-5.08% (inactive)"},
      {"smiles": "NC(=O)c1ccccc1OCCOCCOCCOc1ccccc1C(N)=O", "growth inhibition": "4.77% (inactive)"},
      {"smiles": "CCOC(=O)c1c(C)n(C)c2ccc(OC)c(NC(=O)CN3CCN(Cc4ccccc4)CC3)c12", "growth inhibition": "12.1% (inactive)"},
      {"smiles": "CC(=O)Oc1cccc2c1C(=O)c1c(OC(C)=O)cc(C(=O)O)cc1C2=O", "growth inhibition": "57.8% (active)"},
      {"smiles": "Cc1ccnc(N2CCN(c3c4c(c(C#N)c5nc6ccccc6n35)CCC4)CC2)c1", "growth inhibition": "7.43% (inactive)"},
      {"smiles": "Oc1ccc(/C=C/c2cc(O)cc(O)c2)cc1", "growth inhibition": "63.9% (active)"},
      {"smiles": "CCSc1nc(N)c2c3c(sc2n1)CCC3", "growth inhibition": "6.53% (inactive)"},
      {"smiles": "O=C(O)CCCc1ccccc1", "growth inhibition": "-1.26% (inactive)"},
      {"smiles": "COc1ccc(Nc2cc(C)nc(-n3nc(C)cc3C)n2)cc1", "growth inhibition": "66.2% (active)"},
      {"smiles": "C=C(C)CSc1nnc2n(C)c(=O)c3c4c(sc3n12)CCC4", "growth inhibition": "20.2% (inactive)"},
      {"smiles": "Cc1c(CCC#N)c(N2CCCCC2)n2c(nc3ccccc32)c1C#N", "growth inhibition": "4.5% (inactive)"},
      {"smiles": "COc1ccccc1N=Cc1nc(-c2ccccc2)oc1OC(C)=O", "growth inhibition": "51.8% (active)"},
      {"smiles": "Cn1c(N2CCOCC2)nc2c1c(=O)n(Cc1ccc(Cl)c(Cl)c1)c(=O)n2C", "growth inhibition": "36.7% (inactive)"},
      {"smiles": "CCn1cc(C(=O)NCC2CCCO2)c(=O)c2cc(F)c(N3CCN(C)CC3)cc21", "note": "(configuration not stated)", "growth inhibition": "-0.9% (inactive)"},
      {"smiles": "COc1ccc(CNc2oc(COc3ccccc3Cl)nc2C#N)cc1", "growth inhibition": "34.1% (inactive)"},
      {"smiles": "Cc1nn(CC(N)=O)c(=O)c2ccccc12", "growth inhibition": "25.7% (inactive)"},
      {"smiles": "COC(=O)COc1ccc(Oc2nc(SC)nc(N(C)C)n2)nn1", "growth inhibition": "-1.19% (inactive)"},
      {"smiles": "CNC(=O)c1cc2ccccc2o1", "growth inhibition": "-3.18% (inactive)"},
      {"smiles": "Cn1c(Cl)cnc1C1CC(=O)c2cc(Cl)ccc2O1", "note": "(configuration not stated)", "growth inhibition": "62.9% (active)"},
      {"smiles": "O=C(Nc1ncccc1Cl)c1cccc(F)c1", "growth inhibition": "7.47% (inactive)"},
      {"smiles": "COCCCN1C(=O)C(O)=C(C(=O)c2ccco2)C1c1ccc(Br)cc1", "note": "(configuration not stated)", "growth inhibition": "2.73% (inactive)"},
      {"smiles": "CSc1nc(NC(C)=O)nc(C)c1Cl", "growth inhibition": "3.88% (inactive)"},
      {"smiles": "Cn1c(NCc2ccccc2)nc2c1c(=O)n(Cc1ccccc1)c(=O)n2C", "growth inhibition": "39.1% (inactive)"},
      {"smiles": "CC(C)OC(=O)C(C#N)c1nc2ccccc2nc1N1CCCC1", "note": "(configuration not stated)", "growth inhibition": "18.3% (inactive)"},
      {"smiles": "CC(=O)O[C@H]1C(=O)[C@]2(C)[C@H]([C@H](OC(=O)c3ccccc3)[C@]3(O)C[C@H](OC(=O)[C@H](O)[C@@H](NC(=O)c4ccccc4)c4ccccc4)C(C)=C1C3(C)C)[C@]1(OC(C)=O)CO[C@@H]1C[C@@H]2O", "growth inhibition": "65.8% (active)"},
      {"smiles": "O=C(c1ccccc1F)N1CCC(N2CCCCCC2)CC1", "growth inhibition": "2.62% (inactive)"},
      {"smiles": "Cc1nnc2n(-c3ccccc3)c(=O)c3c4c(sc3n12)CC(C)CC4", "note": "(configuration not stated)", "growth inhibition": "12.7% (inactive)"},
      {"smiles": "N#Cc1nc(-c2ccccc2Cl)oc1N1CCCCC1", "growth inhibition": "25.2% (inactive)"},
      {"smiles": "CCn1cc(C(=O)NCc2ccccn2)c(=O)c2cc(F)c(N3CCN(C)CC3)cc21", "growth inhibition": "-0.7% (inactive)"},
      {"smiles": "Cc1cccc(N2CC(=O)N(c3cccc(C)c3)CC2=O)c1", "growth inhibition": "3.38% (inactive)"},
      {"smiles": "COc1ccc2c(c1OC)C(=O)N1c3ccccc3C(=O)N(c3ccccc3)C21", "note": "(configuration not stated)", "growth inhibition": "36.5% (inactive)"},
      {"smiles": "Cc1nn(-c2ccccc2)c2c1C(c1ccc(F)cc1F)C(C#N)=C(N)O2", "note": "(configuration not stated)", "growth inhibition": "17% (inactive)"},
      {"smiles": "COc1cccc2c(=O)c(SC(F)(F)C(F)C(F)(F)F)c(C)[nH]c12", "note": "(configuration not stated)", "growth inhibition": "46.7% (inactive)"},
      {"smiles": "COc1cccc(C(=O)OCCN(C)C(C)(C)C)c1", "growth inhibition": "0.03% (inactive)"},
      {"smiles": "Cc1ccc(Cn2ncc3c(N4CCOCC4)ncnc32)cc1", "growth inhibition": "19.4% (inactive)"},
      {"smiles": "CC(=Nc1cccc(O)c1)c1sc2ccccc2c1O", "growth inhibition": "71.6% (active)"},
      {"smiles": "C[C@]12CC[C@@H]3c4ccc(O)cc4CC[C@H]3[C@@H]1CCC2=O", "growth inhibition": "14.8% (inactive)"},
      {"smiles": "Cc1c(CCC#N)c(N2CCN(C3CCCCC3)CC2)n2c(nc3ccccc32)c1C#N", "growth inhibition": "89.1% (active)"},
      {"smiles": "CC(COc1ccccc1)N(CCCl)Cc1ccccc1", "note": "(configuration not stated)", "growth inhibition": "54.1% (active)"},
      {"smiles": "Cc1cccc(OCC(=O)NCC(=O)n2nc(C)cc2C)c1", "growth inhibition": "1.47% (inactive)"},
      {"smiles": "OC1(c2cccc(C(F)(F)F)c2)CCN(c2ncnc3c2[nH]c2ccccc23)CC1", "growth inhibition": "92.4% (active)"},
      {"smiles": "COc1cccc(-c2nc(NCc3ccco3)c3ccccc3n2)c1O", "growth inhibition": "9.14% (inactive)"},
      {"smiles": "C=CCOn1c(=O)c(-c2ccc(OC)cc2)[n+]([O-])c2ccccc21", "growth inhibition": "0.35% (inactive)"},
      {"smiles": "COc1ccc(-c2nnc3sc(-c4ccccc4OC)nn23)cc1", "growth inhibition": "4.96% (inactive)"},
      {"smiles": "COc1ccc(OC)c(C2C(C(=O)c3sc(C)nc3C)=C(O)C(=O)N2CCN2CCOCC2)c1", "note": "(configuration not stated)", "growth inhibition": "5.82% (inactive)"},
      {"smiles": "CN(C)CCCOC(=O)C1c2ccccc2Oc2ccccc21", "growth inhibition": "8.41% (inactive)"}
    ]}
  ]
}
